{
  "source": "PubChem BioAssay AID602376",
  "about": "(Johns Hopkins Ion Channel Center, 2012)",
  "note": "Measured potencies and affinities stand elsewhere. Inconclusive results are not listed. Activity calls are given as the source filed them.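 The calls were made as follows: active = raises choline transporter activity at one or more tested doses and gives a fitted dose-response curve; inconclusive = no clear call, values can overlap the other calls; inactive = no choline transporter activation at any dose, or no curve.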",
  "data": [
    {"target": "High affinity choline transporter 1 (Homo sapiens) (UniProt Q9GZV3)", "sequence (Q9GZV3 whole entry, looked up)": "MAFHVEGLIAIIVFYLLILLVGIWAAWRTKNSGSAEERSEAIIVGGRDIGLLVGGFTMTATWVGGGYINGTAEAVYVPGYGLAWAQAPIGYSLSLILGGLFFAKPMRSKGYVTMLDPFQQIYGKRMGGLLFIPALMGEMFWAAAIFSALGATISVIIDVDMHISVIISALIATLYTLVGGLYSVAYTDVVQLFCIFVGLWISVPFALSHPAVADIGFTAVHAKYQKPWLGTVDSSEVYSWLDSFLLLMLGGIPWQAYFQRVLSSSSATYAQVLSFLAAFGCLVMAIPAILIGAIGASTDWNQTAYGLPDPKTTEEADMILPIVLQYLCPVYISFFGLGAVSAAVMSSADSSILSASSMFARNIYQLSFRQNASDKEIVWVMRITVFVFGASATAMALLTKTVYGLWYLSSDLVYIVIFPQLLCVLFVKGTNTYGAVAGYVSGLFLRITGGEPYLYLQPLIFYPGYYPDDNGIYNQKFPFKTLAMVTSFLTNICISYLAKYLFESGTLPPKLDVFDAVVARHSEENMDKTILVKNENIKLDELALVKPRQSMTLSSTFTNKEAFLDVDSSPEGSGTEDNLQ", "experiment": "CHT activators, dose response, cell-based, 10-point CRC, membrane potential dye (AID 602376)", "conditions": "HEK293-CHT, choline-induced membrane potential dye, cells express CHT LV-AA mutant; series mostly up to 67 µM; percent activation: at the top concentration", "values": [
      {"compound": "CCN1C(N(C)CCc2cccs2)=N[C@@H](c2ccccc2)C(C(=O)OC)=C1C", "percent activation": "89.2% (inactive)"},
      {"compound": "COc1cccc(-c2cn(C[C@H]3CC[C@@H]([C@@H]4CC[C@H](Cn5cc(-c6cccc(OC)c6)nn5)O4)O3)nn2)c1", "percent activation": "67.4% (inactive)"},
      {"compound": "CCC(C)c1ccccc1N1CC(C(=O)Nc2ccccc2N2CCCC2)CC1=O", "note": "(stereo not given)", "percent activation": "56.3% (inactive)"},
      {"compound": "CN(Cc1ccc(F)cc1)C(=O)C(c1ccccc1)c1ccccc1", "percent activation": "74.1% (inactive)"},
      {"compound": "O=C(c1ccco1)N(CCC(c1ccccc1)c1ccco1)Cc1ccccc1", "note": "(stereo not given)", "percent activation": "61.2% (inactive)"},
      {"compound": "COc1ccc(-c2c3c(=O)n(C)c(=O)n(C)c3cn2C2CCCCC2)cc1", "percent activation": "45.3% (inactive)"},
      {"compound": "CCCC(c1nnnn1Cc1ccco1)N1CCN(c2cc(Cl)ccc2C)CC1", "note": "(stereo not given)", "percent activation": "66% (inactive)"},
      {"compound": "Cc1cccc2c(=O)cc(C)n(CC(=O)N3CCOCC3)c12", "percent activation": "-3.24% (inactive)"},
      {"compound": "Cc1cccc(Oc2nc(CN3CCOCC3)nc3sc4c(c23)CCCC4)c1", "percent activation": "72.8% (inactive)"},
      {"compound": "O=C1CCCCCCCCCC/C(=N\\O)CCCO1", "percent activation": "21.1% (inactive)"},
      {"compound": "CCOC(=O)C1(CCc2ccccc2)CCN(Cc2cc(OC)c(OC)cc2OC)CC1", "percent activation": "86.5% (inactive)"},
      {"compound": "Cc1ccnc2nc(C(=O)Nc3nccs3)nn12", "percent activation": "22.4% (inactive)"},
      {"compound": "CCOC(=O)c1c(CSc2ccsc2)n(C)c2cc(Br)c(O)c(CN(C)C)c12", "percent activation": "93.4% (inactive)"},
      {"compound": "CN1CCN(Cc2nc3ccccc3c(=O)n2Cc2nc(-c3ccccc3F)cs2)CC1", "percent activation": "37.2% (inactive)"},
      {"compound": "NCCCC[C@H]1CN=C(N)N1CCCCC1CCCCC1", "percent activation": "24.9% (inactive)"},
      {"compound": "Cc1ccc(-n2c(SCCN)nnc2-c2cccc(C)c2)cc1", "percent activation": "20.4% (inactive)"},
      {"compound": "COc1ccc(C(N)c2nccc3cc(OC)c(OC)cc23)cc1OC", "note": "(stereo not given)", "percent activation": "48.1% (inactive)"},
      {"compound": "Cn1c(=O)c2c(nc(CN3CCCCC3)n2CCc2ccccc2)n(C)c1=O", "percent activation": "46.7% (inactive)"},
      {"compound": "O=C1N(Cc2cccc(Cl)c2)C[C@@H]2C[C@@H](c3ccsc3)N3CCC[C@@]123", "percent activation": "83.3% (inactive)"},
      {"compound": "CC1(C)Cc2c(sc3nc4n(c(=N)c23)CCC4)CO1", "percent activation": "-7.72% (inactive)"},
      {"compound": "COc1ccc(-c2c(-c3cc(OC)c(OC)c(OC)c3)noc2C)cn1", "percent activation": "94.6% (inactive)"},
      {"compound": "COc1ccc(C(=O)CSc2nnc(CNC(=O)c3ccco3)n2C)cc1", "percent activation": "18.6% (inactive)"},
      {"compound": "Clc1ccc(CN2C3=NCCN3c3ccccc32)cc1Cl", "percent activation": "76.6% (inactive)"},
      {"compound": "CC(C)CCNC(=O)/C=C/c1ccc(Br)cc1", "percent activation": "53% (inactive)"},
      {"compound": "CCOC(=O)C1(CC2CC2)CCN(Cc2cn[nH]c2-c2cccc(F)c2)CC1", "percent activation": "84.1% (inactive)"},
      {"compound": "COC(=O)C1=C(C)N(Cc2ccccc2)C(=NCC(C)C)N[C@H]1c1ccccc1", "percent activation": "156% (inactive)"},
      {"compound": "Cc1ccc(Cl)cc1N1CCN(C(=O)C2CCC(=O)N(C3CCCCCC3)C2)CC1", "note": "(stereo not given)", "percent activation": "76.8% (inactive)"},
      {"compound": "CCCC(=O)N1c2ccccc2C(=C2SC(C(=O)OC)=C(C(=O)OC)S2)C(=S)C1(C)C", "percent activation": "43.5% (inactive)"},
      {"compound": "COC(=O)CNC(c1ccccc1)c1cc(C)ccc1NC(=O)c1cccc(Cl)c1", "note": "(stereo not given)", "percent activation": "71% (inactive)"},
      {"compound": "FC(F)(F)COc1nc(OCC(F)(F)F)nc(N2CCN(c3ccccc3)CC2)n1", "percent activation": "69.1% (inactive)"},
      {"compound": "Cc1ccc(S(=O)(=O)c2nc(-c3ccco3)oc2SC(C)C)cc1", "percent activation": "67.7% (inactive)"},
      {"compound": "COc1ccc(-c2cc(C(=O)NNC(=O)c3csc(N4CCOCC4)n3)c3ccccc3n2)cc1OC", "percent activation": "37.9% (inactive)"},
      {"compound": "COc1cc(-c2noc(C)c2C#Cc2ccccn2)cc(OC)c1OC", "percent activation": "67% (inactive)"},
      {"compound": "Cc1ccccc1OCc1n(CC(=O)OC2CC(C)CCC2C(C)C)c2ccccc2[n+]1C", "note": "(stereo not given)", "percent activation": "202% (inactive)"},
      {"compound": "CCc1ccc(NC(=O)CSc2nc3ccccc3c(=O)n2CCCN2CCC(C)CC2)cc1", "percent activation": "36.5% (inactive)"},
      {"compound": "Cc1ccccc1SCC(=O)Nc1cc(C(F)(F)F)ccc1N1CCOCC1", "percent activation": "68.4% (inactive)"},
      {"compound": "CCC(=O)N(CCC(c1ccc(C)cc1)c1ccco1)Cc1ccco1", "note": "(stereo not given)", "percent activation": "76.7% (inactive)"},
      {"compound": "COC(=O)C1=C(C)N(Cc2ccccc2)C(=NCc2ccc(OC)cc2)N[C@H]1c1cccc(F)c1", "percent activation": "86% (inactive)"},
      {"compound": "Nc1sc(-c2ccccc2)n[n+]1Cc1cccc2cccnc12", "percent activation": "135% (inactive)"},
      {"compound": "COc1ccc(NC(=O)C(c2ccccc2)N2CCN(c3ccccn3)CC2)cc1Cl", "note": "(stereo not given)", "percent activation": "49.1% (inactive)"}
    ]}
  ]
}
